For 23 sequences, sensor-assay potency score (higher = more potent) results are on record in the OligoGym collection.
Note: reference of the scale not given here.

The target of the first assay is FIZ1. In words: pooled miR-30 sensor sort-seq; sequence = guide strand. Conditions: shRNA.
TTTCTCACCAGTGTGGACGACC returned a sensor-assay potency score (higher = more potent) of -0.391.

TAGATCAGTCCATTCTACTGGG: the sensor-assay potency score (higher = more potent) was determined as 0.523.

TGAGCGGAACAGCTTCTCGCAC yielded a sensor-assay potency score (higher = more potent) of -1.25.

TGAAGCTGTGCTTGAAACCCTT came in with a sensor-assay potency score (higher = more potent) of -0.439.

Sequence TCTCGCACTCGGAGCAGCCGAA returned a sensor-assay potency score (higher = more potent) of -1.41.

TTGAAGGGCTTCACGTCGGTGT had a sensor-assay potency score (higher = more potent) of 0.144.

TTGAAGTCGCGCTCGCAGCGCG: the sensor-assay potency score (higher = more potent) is -0.792.

With TTGAGGTAGCACTCGTGGCGGA, the sensor-assay potency score (higher = more potent) is -0.466.

Turning to TGGTACAGGGTGTCTTCCGAGG, the sensor-assay potency score (higher = more potent) was -1.47.

With TTCTCGCACTCGGAGCAGCCGA, the sensor-assay potency score (higher = more potent) was -1.7.

For the sequence TGGTTGGCTAGGTTGAAGCTGT, the sensor-assay potency score (higher = more potent) is -0.915.

For a further assay, the target named is FKBP10. Described as above. The settings on record: shRNA.
In the case of TCAAACAGCAGCACAGCACTGC, the sensor-assay potency score (higher = more potent) was determined as 0.521.

In turn, TTGAAGATTAGCACGGCAGAGC registered a sensor-assay potency score (higher = more potent) of -0.871.

TTCCTTGTTCCACACATCCAGC returned a sensor-assay potency score (higher = more potent) of -1.14.

Consider TAGCTGGACAGCGTCCTTCGGG, for which the sensor-assay potency score (higher = more potent) is -1.26.

In turn, TAGCTGGTGTCGAAGAAGGTGC returned a sensor-assay potency score (higher = more potent) of -0.841.

Turning to TTGAATCAAACTTCTTGCCATC, the sensor-assay potency score (higher = more potent) is -0.96.

In turn, TATGGTTTTCTCAGGGTCCTGC displayed a sensor-assay potency score (higher = more potent) of 0.0683.

TAGCTTGAATCAAACTTCTTGC gave a sensor-assay potency score (higher = more potent) of 0.0257.

For the sequence TAATCTTCCTTCTCTCTCCAGG, the sensor-assay potency score (higher = more potent) is -0.239.

TCGTCGACTGTGATCTTGCCGT: the sensor-assay potency score (higher = more potent) was -0.799.

TTGATCAGCCAACCAGAGCCGA: the sensor-assay potency score (higher = more potent) is -0.877.

The sequence ATAGCTTGAATCAAACTTCTTG gave a sensor-assay potency score (higher = more potent) of 0.371.
